Drawing on PubChem BioAssay, this text covers growth inhibition, inhibition and outcome for 20 molecules.

A number with no mark means an inactive call. For some of these results: Potency and affinity values are given separately. Calls of active or inactive are those of the source. Unless noted, no rule for the calls is given here.

Assay [1] can be described thus: antimalarial activity against Dd2 strain (AID 2302;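 active = growth inhibition above 50% at the single 2 µM test dose, taken to imply half-maximal potency below 2 µM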;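 also: 0% = DMSO untreated growth and 100% = chloroquine plus artemisinin killed control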). The note with it: P. falciparum Dd2 in RBCs, LDH growth readout, 72 h; at 2 µM; hits give high values.
Assay [2] is described as follows: human hepatoma cell viability loss – ATP luminescence, cytotoxicity control for P. falciparum antimalarial project, primary screen (AID 2303;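 active = inhibition above 50%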;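 also: 0% = DMSO wells and 100% = digitonin-killed cells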). The note with it: HepG2 viability, 24-48 h, at 10 µM, hits give high values.
The target of assay [3] is L-lactate dehydrogenase (Plasmodium falciparum (isolate CDC / Honduras)) (UniProt Q27743). In words: PfLDH activity inhibition – cell lysate, 3D7 strain, counter-screen for P. falciparum growth inhibition project (AID 2304).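 Also: 0% = vehicle and 100% = reference inhibitor.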 To be noted: P. falciparum 3D7 crude extract, LDH APAD/NBT absorbance; at 2 µM; hits give high values. For orientation: The purpose of a counterscreen is to sort out artefacts and off-target activity.
Sequence of L-lactate dehydrogenase (Plasmodium falciparum (isolate CDC / Honduras)) (Q27743 whole entry, looked up): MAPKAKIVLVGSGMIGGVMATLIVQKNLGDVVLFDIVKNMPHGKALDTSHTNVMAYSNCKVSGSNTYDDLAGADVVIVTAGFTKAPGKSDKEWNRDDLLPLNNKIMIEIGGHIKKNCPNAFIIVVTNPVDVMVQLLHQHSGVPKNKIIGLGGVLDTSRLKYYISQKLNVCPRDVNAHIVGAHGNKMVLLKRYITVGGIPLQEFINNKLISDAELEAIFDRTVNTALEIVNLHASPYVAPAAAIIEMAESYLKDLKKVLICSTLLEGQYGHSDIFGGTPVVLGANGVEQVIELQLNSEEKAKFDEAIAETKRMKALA

The nature of assay [4]: inhibition of 3D7 malaria parasite growth – strain 3D7 (AID 2306).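 Also: 0% = DMSO wells and 100% = chloroquine plus artemisinin control wells.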 The note with it: P. falciparum 3D7 erythrocytic growth, LDH absorbance, 72 h; at 2 µM; hits give high values.
Assay [5] addresses Calcium-dependent protein kinase 1 (Plasmodium falciparum (isolate 3D7)) (UniProt P62344). In words: PfCDPK1 kinase inhibitors, biochemical, TCAMS library (AID 1159585; cut-off not given, nearly all actives have IC50 up to about 0.98 µM;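 also: inhibitors leave more ATP so luminescence rises with inhibition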). To be noted: recombinant PfCDPK1, Kinase-Glo ATP depletion luminescence. (In general: Kinase-Glo measures the ATP left after a reaction by luminescence.)
Assay [6] addresses Plasmodium falciparum protein kinase 6 (PK6, PF3D7_1337100) (UniProt Q8IDW1). In words: PfPK6 kinase inhibitors, biochemical, TCAMS library (AID 1159586). To be noted: recombinant PfPK6, Kinase-Glo ATP depletion luminescence.
The target in assay [7] is Protein kinase 7 (PK7), Plasmodium falciparum 3D7 (PF3D7_0213400) (UniProt Q7YTF7). In words: inhibition of Plasmodium PK7 catalytic activity – biochemical, TCAMS antimalarial set, Kinase-Glo luminescence (AID 1159587). The note with it: recombinant PfPK7, Kinase-Glo ATP depletion luminescence.
Sequence of Protein kinase 7 (PK7), Plasmodium falciparum 3D7 (PF3D7_0213400) (Q7YTF7 1-343): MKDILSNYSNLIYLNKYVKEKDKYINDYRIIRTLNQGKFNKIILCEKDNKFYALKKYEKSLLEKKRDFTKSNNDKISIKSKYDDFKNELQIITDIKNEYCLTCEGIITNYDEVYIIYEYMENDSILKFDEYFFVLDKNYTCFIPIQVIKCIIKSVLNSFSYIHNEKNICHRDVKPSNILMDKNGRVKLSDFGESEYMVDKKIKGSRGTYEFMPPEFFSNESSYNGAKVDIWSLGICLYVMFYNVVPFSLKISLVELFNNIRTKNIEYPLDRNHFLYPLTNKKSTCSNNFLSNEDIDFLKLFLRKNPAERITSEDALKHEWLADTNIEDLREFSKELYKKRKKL
Assay [8] deals with Calcium-dependent protein kinase 4 (Plasmodium falciparum (isolate 3D7)) (UniProt Q8IBS5). In words: PfCDPK4 kinase inhibitors, biochemical, TCAMS library (AID 1159588; cut-off not given, nearly all actives have IC50 up to about 0.91 µM). The note with it: recombinant PfCDPK4, Kinase-Glo ATP depletion luminescence.
Sequence of Calcium-dependent protein kinase 4 (Plasmodium falciparum (isolate 3D7)) (Q8IBS5 whole entry, looked up): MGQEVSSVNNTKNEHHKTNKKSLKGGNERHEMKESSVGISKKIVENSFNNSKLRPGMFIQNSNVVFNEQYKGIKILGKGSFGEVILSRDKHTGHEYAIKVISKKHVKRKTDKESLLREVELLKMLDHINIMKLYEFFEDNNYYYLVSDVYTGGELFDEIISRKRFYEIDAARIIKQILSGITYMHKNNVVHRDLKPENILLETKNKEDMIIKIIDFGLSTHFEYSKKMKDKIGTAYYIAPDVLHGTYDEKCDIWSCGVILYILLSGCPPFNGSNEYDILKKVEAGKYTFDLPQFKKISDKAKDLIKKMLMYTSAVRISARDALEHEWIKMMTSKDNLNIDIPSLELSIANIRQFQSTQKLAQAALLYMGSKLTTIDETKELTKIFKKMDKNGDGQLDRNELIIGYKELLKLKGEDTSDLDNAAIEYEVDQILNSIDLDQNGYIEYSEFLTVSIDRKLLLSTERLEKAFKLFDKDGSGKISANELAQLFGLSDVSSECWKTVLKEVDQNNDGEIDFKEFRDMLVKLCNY

Sequence of Plasmodium falciparum protein kinase 6 (PK6, PF3D7_1337100) (Q8IDW1 1-305): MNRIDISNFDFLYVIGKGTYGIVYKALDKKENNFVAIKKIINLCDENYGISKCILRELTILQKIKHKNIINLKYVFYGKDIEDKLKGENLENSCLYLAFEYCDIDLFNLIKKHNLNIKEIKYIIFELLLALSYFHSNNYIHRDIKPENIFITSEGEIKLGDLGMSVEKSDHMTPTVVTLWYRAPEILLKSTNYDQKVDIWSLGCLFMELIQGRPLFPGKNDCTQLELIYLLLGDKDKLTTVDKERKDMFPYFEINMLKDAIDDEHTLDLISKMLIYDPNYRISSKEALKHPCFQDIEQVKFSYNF
Sequence of Calcium-dependent protein kinase 1 (Plasmodium falciparum (isolate 3D7)) (P62344 whole entry, looked up): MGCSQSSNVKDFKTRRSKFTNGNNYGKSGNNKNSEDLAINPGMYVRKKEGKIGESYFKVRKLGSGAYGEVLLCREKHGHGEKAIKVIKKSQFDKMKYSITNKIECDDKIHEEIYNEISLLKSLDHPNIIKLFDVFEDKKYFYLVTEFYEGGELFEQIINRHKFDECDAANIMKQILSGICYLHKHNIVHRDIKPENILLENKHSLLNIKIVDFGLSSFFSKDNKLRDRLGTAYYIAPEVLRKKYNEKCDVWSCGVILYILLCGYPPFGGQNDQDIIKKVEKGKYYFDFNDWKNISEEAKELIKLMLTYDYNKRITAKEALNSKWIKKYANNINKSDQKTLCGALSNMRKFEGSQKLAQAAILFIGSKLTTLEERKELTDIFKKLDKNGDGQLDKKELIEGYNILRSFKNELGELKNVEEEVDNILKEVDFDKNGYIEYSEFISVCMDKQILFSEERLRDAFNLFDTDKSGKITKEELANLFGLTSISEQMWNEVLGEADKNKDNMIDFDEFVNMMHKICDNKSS

In the case of `NC(N)=NN=Cc1c2ccccc2c(Cl)c2c(Cl)cccc12`, the results for the growth inhibition in assay [1] and in assay [4] were 72% (active) and 91% (active), respectively. Besides, the inhibition is 71% (active) in assay [2] and -3% in assay [3]. Moreover, the outcome in assay [5], in assay [6], in assay [7] and in assay [8] was inactive.
Turning to `O=C(Nc1ccc(-c2ccc(-c3nc4ccccc4[nH]3)cc2)cc1)Nc1ccc(Cl)c(Cl)c1`, the results for the growth inhibition in assay [1] and in assay [4] were 100% (active) and 102% (active), respectively. In addition, the figures for the inhibition in assay [2] and in assay [3] were 68% (active) and 4%, respectively. For the same molecule, the result in assay [5], in assay [6], in assay [7] and in assay [8] was inactive.
Consider `O=c1cc(-c2ccc3ccccc3c2)[nH]c2ccccc12`, for which the growth inhibition in assay [1] was 44%; in assay [4] it was 81% (active). Besides, the figures for the inhibition in assay [2] and in assay [3] were 25% and -3%, respectively. For the same molecule, the outcome in assay [5], in assay [6], in assay [7] and in assay [8] was inactive.
With `CC(C)(C)C(=O)Nc1ccccc1Oc1ccc(Cl)cc1`, the growth inhibition is 96% (active) in assay [1] and 92% (active) in assay [4]. The results for the inhibition in assay [2] and in assay [3] were 54% (active) and 7%, respectively. In addition, the outcome in assay [5], in assay [6], in assay [7] and in assay [8] was inactive.
On to `COc1ccc(NC(=O)/C=C/c2ccc(Cl)c(C(F)(F)F)c2)cc1OCCN(C(C)C)C(C)C`, for which the growth inhibition in assay [1] was 28%; in assay [4], 95% (active). Further, the inhibition in assay [2] was 18%; in assay [3], -1%. The result in assay [5], in assay [6], in assay [7] and in assay [8] was inactive.
Regarding `N=C(N)CCN(Cc1ccccc1)c1ccc(Cl)cc1`, the growth inhibition in assay [1] and in assay [4] was 98% (active) in each case. Moreover, the inhibition in assay [2] was 1%; in assay [3], 4%. The outcome in assay [5], in assay [6], in assay [7] and in assay [8] was inactive.
With `Cc1nc(-c2cccc(C(=O)NC3CCC(CCN4CCc5ccc(-c6cccnc6)cc5CC4)CC3)c2)no1` (stereo not given), the growth inhibition is 4% in assay [1] and 98% (active) in assay [4]. For the same molecule, the inhibition in assay [2] was 17%; in assay [3], -1%. The outcome in assay [5], in assay [6], in assay [7] and in assay [8] was inactive.
`COc1ccc(NC(=O)Nc2ccc(Nc3nc(C)cc(N4CCCC4)n3)cc2)cc1`: the figures for the growth inhibition in assay [1] and in assay [4] were 100% (active) and 101% (active), respectively. Besides, the inhibition in assay [2] is 14%; in assay [3], -2%. For the same molecule, the outcome in assay [5], in assay [6], in assay [7] and in assay [8] was inactive.
Regarding `O=C(NCc1ccc(C(=O)NCc2cccc3ccccc23)cc1)c1ccc(O)c(-c2ccc(Cl)c(Cl)c2)c1`, the growth inhibition in assay [1] was 31%; in assay [4], 100% (active). Also, the inhibition in assay [2] is -10%; in assay [3], -2%. Further, the result in assay [5], in assay [6], in assay [7] and in assay [8] was inactive.
For the molecule `COc1c(C2CCN(CCCCNC(=O)c3ccc(-c4ccc(C(F)(F)F)cc4)c(C(=O)OC(C)C)c3)CC2)ccc2c1CCCC2`, the growth inhibition was 30% in assay [1] and 90% (active) in assay [4]. For the same molecule, the results for the inhibition in assay [2] and in assay [3] were 24% and 0%, respectively. Also, the result in assay [5], in assay [6], in assay [7] and in assay [8] was inactive.
As for `COC(=O)c1cccc(CNCc2cccc(-c3ccc(-c4nc5ccc(C(F)(F)F)cc5[nH]4)cc3)c2)c1`, the figures for the growth inhibition in assay [1] and in assay [4] were 83% (active) and 102% (active), respectively. For the same molecule, the figures for the inhibition in assay [2] and in assay [3] were 13% and 3%, respectively. For the same molecule, the result in assay [5], in assay [6], in assay [7] and in assay [8] was inactive.
As for `CC(C)CCNCc1ccc(OCc2cccc(COc3ccc(CNCCC(C)C)cc3I)c2)c(I)c1`, the growth inhibition is 49% in assay [1] and 91% (active) in assay [4]. Moreover, the values for the inhibition in assay [2] and in assay [3] were 99% (active) and 2%, respectively. For the same molecule, the outcome in assay [5], in assay [6], in assay [7] and in assay [8] was inactive.
Regarding `COc1cccc(OC)c1CN1CCC(N(C)CCCCCCCCN2CCC(OC(=O)Nc3ccccc3-c3ccccc3)CC2)CC1`, the values for the growth inhibition in assay [1] and in assay [4] were 100% (active) and 99% (active), respectively. In addition, the inhibition is 100% (active) in assay [2] and 1% in assay [3]. For the same molecule, the outcome in assay [5], in assay [6], in assay [7] and in assay [8] was inactive.
Turning to `C[C@H](NC(=O)c1c(OC2CN(C(c3ccccc3)c3ccccc3)C2)c(-c2ccccc2)nc2ccccc12)C1CCCCC1`, the results for the growth inhibition in assay [1] and in assay [4] were 74% (active) and 92% (active), respectively. Moreover, the inhibition was 0% in assay [2] and 2% in assay [3]. Besides, the outcome in assay [5], in assay [6], in assay [7] and in assay [8] was inactive.
With `Cc1cccc2[nH]c(-c3cccc(-c4cccc(CNCc5cnn(-c6ccccc6)n5)c4)c3)nc12`, the growth inhibition in assay [1] was 38%; in assay [4], 99% (active). The inhibition was 12% in assay [2] and 1% in assay [3]. The outcome in assay [5], in assay [6], in assay [7] and in assay [8] was inactive.
As to `Nc1nccc2ccc(-c3ccc(NC(=O)Nc4cc(C(F)(F)F)ccc4F)cc3)cc12`, the growth inhibition in assay [1] was 100% (active); in assay [4], 101% (active). The inhibition was 99% (active) in assay [2] and -3% in assay [3]. Also, the result in assay [5], in assay [6], in assay [7] and in assay [8] was inactive.
Regarding `OC(CNc1ccnc(Nc2ccc(Cl)cc2)n1)c1ccccc1C(F)(F)F` (stereo not given), the growth inhibition in assay [1] was 28%; in assay [4], 98% (active). Also, the inhibition in assay [2] is 22%; in assay [3] it was 0%. Further, the outcome in assay [5], in assay [6], in assay [7] and in assay [8] was inactive.
Consider `Cc1nc(-c2ccc(-c3ccc(C(=O)Nc4ccc(I)c(OCC5CCCN5C)c4)cc3)c(C)c2)no1` (stereo not given), for which the growth inhibition in assay [1] is 39%; in assay [4], 97% (active). Further, the inhibition in assay [2] is 100% (active); in assay [3], -2%. Further, the result in assay [5], in assay [6], in assay [7] and in assay [8] was inactive.
Turning to `O=[N+]([O-])c1cccc(CNCC2CCN(Cc3ccc(O)cc3)CC2)c1`, the growth inhibition is 5% in assay [1] and 98% (active) in assay [4]. Besides, the results for the inhibition in assay [2] and in assay [3] were 8% and 1%, respectively. Besides, the outcome in assay [5], in assay [6], in assay [7] and in assay [8] was inactive.
Consider `Cc1cc(NCC(c2ccccc2)c2ccccc2)nc(NCC2CCCCC2)n1`, for which the growth inhibition in assay [1] was 93% (active); in assay [4], 100% (active). In addition, the inhibition is 12% in assay [2] and 3% in assay [3]. The outcome in assay [5], in assay [6], in assay [7] and in assay [8] was inactive.

For orientation: inhibition means the drop in the measured response relative to a control, in per cent.
